From PubChem BioAssay
IEC-6 cytotox – cytotoxicity in IEC-6 intestinal epithelial cells, primary screen, cytotoxicity control for KLF5 inhibitor project, cell-based, luminescence | IEC-6 cytotoxicity, luminescence viability | inhibition, % at 5 µM | 290,000 tested, 0.78% active | AID 1825, 2009; in the data active = inhibition above about 22%;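 note: 0% = plate median of test compound wells and 100% = cytotoxic reference compound wells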
aSyn 5UTR inh – MLPCN primary screen, SNCA 5' untranslated region; alpha-synuclein 5'UTR reporter, inhibitor activity; inhibition, % (tested at 7.5 µM); 300,000 tested, 0.82% active; in the data active = inhibition above about 60%; inconclusive = no clear call, values can overlap the other calls;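 note: H4 neuroglioblastoma cells stably carrying SNCA 5'UTR luciferase fusion; 0% = DMSO wells and 100% = positive control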
Ba/F3 V617F tox – reduced viability of JAK2V617F-dependent Ba/F3 cells, primary screen, JAK2V617F inhibitor project, cell-based, Ba/F3 EpoR-JAK2V617F, luminescence; inhibition, % at 5.6 µM; AID 1446, 2008; ATP luminescence; 220,000 tested, 1.1% active;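 active = inhibition above the campaign mean plus 3 SD over all tested compounds, cut at about 24% in these data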;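 note: cytokine-independent growth of Ba/F3 cells driven by EpoR plus mutant JAK2; 0% = DMSO-treated cells and 100% = JAK inhibitor I control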
KLF5 inh – KLF5 expression inhibitors, primary screen, DLD-1 cells, luminescence; inhibition, % at 5 µM; 290,000 tested, 0.23% active; AID 1700, 2009; DLD-1 KLF5 promoter-luciferase reporter;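 active = inhibition above a per-plate limit of that plate's mean compound inhibition plus 3 SD, cut at about 60% in these data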;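 note: 0% = DMSO wells and 100% = LY294002 at 200 µM; higher means less KLF5 promoter-driven luciferase light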
BaF3 tox – parental Ba/F3 cell viability inhibition, counter-screen for JAK2V617F inhibitor project, murine pro-B, CellTiter-Glo luminescence; CellTiter-Glo ATP luminescence; 220,000 tested, 1.1% active; AID 1486, 2009; inhibition, % at 5.6 µM;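 active = inhibition above a per-campaign cutoff, the mean inhibition of all tested compounds plus 3 SD, cut at about 27% in these data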;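 note: 0% = DMSO wells and 100% = JAK Inhibitor I control wells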
APP transl inh – inhibitors of APP translation via 5'UTR reporter, primary screen, APP 5'UTR luciferase, SH-SY5Y cells | SH-SY5Y APP 5'UTR-luciferase reporter, luminescence | inhibition, % at 2 µM | 190,000 tested, 0.82% active | AID 1285, 2008;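 active = inhibition above a set limit, derived from the sample mean plus 3 SD, cut at about 45% in these data; inconclusive = one replicate passes the limit while the other fails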
An asterisk follows results filed as active; ? = inconclusive; · = not tested or not shown. Compounds with a hit are over-represented: about 2.2% of the library has one in this group of screens.

SMILES	IEC-6 cytotox	aSyn 5UTR inh	Ba/F3 V617F tox	KLF5 inh	BaF3 tox	APP transl inh
Cc1ccc(C(=O)NCc2ccco2)cc1S(=O)(=O)N1CCCC1	0	-2	·	-6	·	·
C[n+]1cccc(/C=N/NC(=O)CC23CC4CC(CC(C4)C2)C3)c1	-3	10	-1	-8	-5	·
Cc1ccc(-n2nc3c(=O)n(CCCC(=O)NCc4ccc(Cl)cc4)nc(C)c3c2C)cc1	5	62*	·	1	·	·
Cc1ccc(C(=O)N/N=C/c2cn(Cc3ccccc3)c3ccccc23)cn1	2	64*	-2	-37	2	·
N#CC(Sc1ccccn1)c1ccc(Cl)cc1Cl (centres undefined)	0	-18	28*	-28	40*	-6
CCOC(=O)CSc1nc(=O)n2cccc(C)c2n1	1	-11	5	-37	7	45*
CCOC(=O)c1sc(Nc2nc(C)cc(C)n2)nc1C	2	84*	6	24	-1	·
O=C(CCN1CCN(c2ccccc2)CC1)N/N=C/c1ccccc1O	5	71*	1	-9	5	17
COc1cccc(CNC(=O)CCS(=O)(=O)c2ccc3c(c2)NC(=O)CO3)c1	0	99*	·	-10	·	·
COc1ccc(NC(=O)O/N=C/c2ccc(Br)cc2)cc1	-4	-21	·	-13	·	·
C/C(=N\NC(=O)c1cc2ccccc2cc1O)c1ccccn1	0	88*	·	27	·	·
Cc1cc(C)c2nc(NNC(=O)c3ccc(S(=O)(=O)N4CCCCC4)cc3)sc2c1	0	46	1	7	6	13
CC(C(=O)N1CCOCC1)N1C(=O)c2cccc3cccc(c23)C1=O (centres undefined)	-2	16	0	8	4	8
CC(C)C(NC(=O)c1ccco1)C(=O)OCC(=O)Nc1ccc(C(N)=O)cc1 (centres undefined)	-5	0	-1	-26	9	17
COc1ccc(N2C(=O)CCC(C(=O)N3CCCCC3)C2c2ccc(F)cc2)cc1 (centres undefined)	-3	2	6	-55	2	-17
CC[C@H]1c2[nH]c3ccccc3c2C[C@@H]2C(=O)N(c3ccc(F)cc3)C(=O)N21	·	5	·	·	·	·
CCOC(=O)C1=C(C)N=c2s/c(=C\c3cccn3C)c(=O)n2C1c1cccc(OC)c1OC (centres undefined)	-2	29	-5	-25	96*	-9
Cc1ccc(C)c(NC(=O)CCN2CCN(CCO)CC2)c1	0	-17	·	-36	·	·
O=C(Nc1cc(Cl)ccc1N1CCCC1)C1=NN(c2ccccc2)C(=O)CC1	-1	5	·	-46	·	·
COCC(C)NC(=O)NC(=O)c1ccc(Cl)cc1 (centres undefined)	-13	-16	0	-9	4	1
Cc1ccc2c(c1)C=CC(C)(C)S2=O (centres undefined)	-5	8	6	-10	9	9
O=C(NNc1c2ccccc2nc2ccccc12)c1ccc(O)cc1O	5	-79	72*	-24	77*	-12
CN(C)c1cc[n+](CC(=O)c2ccc(Br)cc2)cc1	-3	7	51*	-5	56*	-4
Cc1cccc(OCCNC(=O)CCc2ccccc2)c1	·	4	·	·	·	·
O=C(CCCc1nc(-c2ccccc2Cl)no1)NC1CCCC1	-6	99*	·	47	·	·
SMILES	IEC-6 cytotox	aSyn 5UTR inh	Ba/F3 V617F tox	KLF5 inh	BaF3 tox	APP transl inh
CCCCN(CCCC)CCCN1CC(=O)N2[C@@H](Cc3c([nH]c4ccccc34)C2(C)C)C1=O	8	4	·	11	·	·
COc1ccc(CCn2c(N3CCN(C)CC3)nc3c2c(=O)[nH]c(=O)n3C)cc1	3	-4	-1	-37	5	3
COc1ccc(Nc2nc(N3CCCCC3)c3ccccc3n2)cc1	5	-13	7	-5	35*	-8
CN1CCN(c2ccc(NC(=O)CSc3nnnn3-c3ccccc3Cl)cc2)CC1	19	-16	·	-24	·	·
Cc1ccc(NC(=O)c2cc(N3C(=O)C=CC3=O)ccc2N2CCOCC2)cc1Cl	-5	8	-1	1	3	77*
Oc1ccc(/C=N/Nc2ccnc3cc(Cl)ccc23)cc1O	13	-78	85*	-26	52*	·
O=[N+]([O-])c1ccc(N/N=C/c2cccc(O)c2O)cc1	2	-170	·	-4	·	·
COc1ccc(NC(=S)N2CCN(C(=O)c3ccccc3)CC2)cc1	0	7	-2	-48	11	12
O=C(Nc1ncc(Cc2ccccc2)s1)c1cccs1	3	21	1	-172	12	-194
Cc1ccc(C(C)C)c(OCC(=O)NN=C2CCCCCCC2)c1	0	16	-1	-39	3	86*
N=c1ccn(Cc2ccccc2Cl)cc1	5	3	81*	-15	65*	24
CCC1CCCCN1CCCNC(=O)c1ccc(N2CCOCC2)c(NS(=O)(=O)c2ccc(OC)cc2)c1 (centres undefined)	-2	-4	-8	-15	52*	0
CN(Cc1ccccc1)Cc1nc2c(c(=O)n(C)c(=O)n2C)n1CCc1ccccc1	0	-12	-4	-1	1	-1
COc1cccc(N2CCN(C(=O)c3ccc(CS(=O)Cc4ccc(C)cc4)o3)CC2)c1 (centres undefined)	-6	14	·	1	·	·
Nc1ncc(-c2nnnn2-c2ccc(Cl)cc2)c(-c2ccc(Cl)cc2)n1	18	10	28*	28	32*	17
N#CCC(=O)N/N=C/c1cn(Cc2ccc(Cl)c(Cl)c2)c2ccccc12	-2	?	-4	8	-5	·
CC(C)[C@@H]1CC[C@@H](C)C[C@H]1OC(=O)C[n+]1cc(-c2ccc(Cl)cc2)n2c1CCCCC2	-3	-2	98*	4	85*	·
Cc1ccc(C(=S)N2CCN(Cc3ccccc3)CC2)cc1	0	7	-4	-32	1	-21
Cc1cccc(OCCCC(=O)Nc2ccc(S(=O)(=O)Nc3nccs3)cc2)c1C	7	21	·	5	·	·
Nc1c(Cl)ncnc1N/N=C/c1ccc2ccccc2n1	8	·	-1	-16	5	66*
COc1ccc(C2=Nn3c(nnc3-c3ccco3)SC2)cc1OC	7	79*	13	-39	0	-4
CCOC(=O)c1ccc(CC2S/C(=C(\C#N)C(C)=O)NC2=O)cc1 (centres undefined)	-3	-8	-1	-6	4	12
COc1ccccc1Nc1nc(N)nc(CCl)n1	0	-12	-2	-24	2	·
NC(=O)c1cc(Br)cc(C2CCCCC2)c1O	10	87*	1	0	1	·
COc1ccc(C2Oc3ccccc3C3=C2C(c2cccs2)n2ncnc2N3)cc1 (centres undefined)	2	56	-1	8	8	37
Cn1c(Oc2ccc(Cl)c3cccnc23)nc2c1c(=O)n(Cc1ccccc1Cl)c(=O)n2C	0	·	-2	-11	94*	-6
O=C(Nc1cccc(NC(=O)c2cccc(Cl)c2)c1)c1cccnc1	8	-14	·	-19	·	·
